One sequence from paper PMC7862700, “An all-to-all approach to the identification of sequence-specific readers for epigenetic DNA modifications on cytosine” can be followed below.

Common to all, as to assay: DAPPL (digital affinity profiling via proximity ligation, sequencing); 10 mM Tris-HCl pH 7.5, 50 mM NaCl, 1 mM DTT, 4% glycerol, room temperature, 30 min; GST-TFs on glutathione beads, 16-mer random dsDNA library, 0.1% formaldehyde crosslink after washing; high values mean tight binding
Test [1] addresses T1, FEV (Homo sapiens, UniProt Q99581 1-238).
T1 sequence: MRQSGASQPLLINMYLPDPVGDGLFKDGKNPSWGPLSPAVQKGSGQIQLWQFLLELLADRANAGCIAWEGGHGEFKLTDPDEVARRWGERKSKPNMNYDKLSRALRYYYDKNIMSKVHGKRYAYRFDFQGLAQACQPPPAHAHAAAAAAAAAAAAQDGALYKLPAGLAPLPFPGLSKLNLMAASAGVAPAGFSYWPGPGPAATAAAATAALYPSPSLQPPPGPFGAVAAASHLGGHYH
As to conditions: protein: recombinant; tags: N-terminal GST; dsDNA, one strand shown. Summed up: (§1)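 Binding signal is defined as a hexamer's read frequency for one factor over its frequency for the tag-only sample. To obtain reads, GST-fused human transcription factors were expressed in yeast, captured on glutathione beads, barcoded with DNA and pooled with that sample. Pools met 200 nmole of a 16-mer random double-stranded DNA library in Tris/NaCl/DTT/glycerol buffer for 30 min at room temperature before washing, 0.1% formaldehyde crosslinking, proximity ligation (BsaI/T4 ligase, 1 h, 37 °C), PCR and Illumina NextSeq500 sequencing.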

The target in test [2] is ETV5 (Homo sapiens, UniProt P41161 1-510). The conditions noted are these: protein: recombinant; tags: N-terminal GST; dsDNA, one strand shown. In short, it runs like this: as §1
Sequence of ETV5 (P41161 whole entry): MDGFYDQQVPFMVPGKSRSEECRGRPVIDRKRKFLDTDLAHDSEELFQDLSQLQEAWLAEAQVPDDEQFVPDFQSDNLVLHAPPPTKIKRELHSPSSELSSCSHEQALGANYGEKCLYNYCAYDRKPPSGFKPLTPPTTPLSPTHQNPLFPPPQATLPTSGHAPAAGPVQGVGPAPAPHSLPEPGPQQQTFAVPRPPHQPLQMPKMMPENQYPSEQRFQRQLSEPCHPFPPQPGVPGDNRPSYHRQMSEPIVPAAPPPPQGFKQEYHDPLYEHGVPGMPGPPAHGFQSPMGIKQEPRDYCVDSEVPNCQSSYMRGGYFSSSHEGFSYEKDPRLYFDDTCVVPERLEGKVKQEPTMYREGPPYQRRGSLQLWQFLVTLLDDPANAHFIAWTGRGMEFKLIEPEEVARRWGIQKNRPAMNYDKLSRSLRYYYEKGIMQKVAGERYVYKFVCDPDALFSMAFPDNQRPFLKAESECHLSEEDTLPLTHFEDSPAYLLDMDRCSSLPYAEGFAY
Test [3] deals with HSF1 (Homo sapiens, UniProt Q00613 1-529). The conditions noted are these: protein: recombinant; tags: N-terminal GST; chain copies: 3; dsDNA, one strand shown. Summed up: as §1
Sequence of HSF1 (Q00613 whole entry): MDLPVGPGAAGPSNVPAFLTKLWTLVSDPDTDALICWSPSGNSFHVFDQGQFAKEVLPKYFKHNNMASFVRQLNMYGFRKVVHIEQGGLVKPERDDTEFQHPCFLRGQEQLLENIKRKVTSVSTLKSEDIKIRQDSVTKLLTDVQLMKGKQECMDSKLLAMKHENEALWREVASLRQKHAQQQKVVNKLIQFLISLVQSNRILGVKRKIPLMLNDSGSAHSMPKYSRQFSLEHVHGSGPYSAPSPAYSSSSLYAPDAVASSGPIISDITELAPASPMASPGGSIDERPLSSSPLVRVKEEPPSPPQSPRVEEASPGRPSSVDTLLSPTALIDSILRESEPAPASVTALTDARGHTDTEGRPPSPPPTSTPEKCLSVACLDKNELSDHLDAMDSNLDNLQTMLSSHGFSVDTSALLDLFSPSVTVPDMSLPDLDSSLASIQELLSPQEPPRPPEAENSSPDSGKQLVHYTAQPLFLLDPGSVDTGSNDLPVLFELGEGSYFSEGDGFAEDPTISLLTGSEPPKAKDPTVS
Test [4] deals with T2, SPIC (Homo sapiens, UniProt Q8N5J4 1-248).
T2 sequence: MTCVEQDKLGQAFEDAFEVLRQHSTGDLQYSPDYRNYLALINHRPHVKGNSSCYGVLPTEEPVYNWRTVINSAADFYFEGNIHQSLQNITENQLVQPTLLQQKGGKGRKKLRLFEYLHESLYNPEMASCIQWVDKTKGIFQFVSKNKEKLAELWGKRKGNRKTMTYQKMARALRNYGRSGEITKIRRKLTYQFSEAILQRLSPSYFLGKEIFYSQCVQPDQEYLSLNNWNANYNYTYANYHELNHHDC
As to conditions: protein: recombinant; tags: N-terminal GST; dsDNA, one strand shown. In short, it runs like this: as §1

Test [5] deals with ELF4 (Homo sapiens, UniProt Q99607 1-663). The conditions noted are these: protein: recombinant; tags: N-terminal GST; dsDNA, one strand shown. Summed up:
as §1

The target in test [6] is T3, ELK4 (Homo sapiens, UniProt P28324-2 1-405).
T3 sequence: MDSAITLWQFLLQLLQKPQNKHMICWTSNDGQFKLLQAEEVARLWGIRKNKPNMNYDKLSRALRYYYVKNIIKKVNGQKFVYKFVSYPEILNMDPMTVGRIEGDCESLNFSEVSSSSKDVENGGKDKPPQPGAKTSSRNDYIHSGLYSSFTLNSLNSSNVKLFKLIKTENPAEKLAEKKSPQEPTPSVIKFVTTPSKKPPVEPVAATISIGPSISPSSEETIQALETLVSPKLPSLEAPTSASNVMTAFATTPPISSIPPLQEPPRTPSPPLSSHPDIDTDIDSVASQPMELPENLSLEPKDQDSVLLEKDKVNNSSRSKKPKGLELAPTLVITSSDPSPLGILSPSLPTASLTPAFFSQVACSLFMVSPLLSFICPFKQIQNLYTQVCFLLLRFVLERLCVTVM
The conditions noted are these: protein: recombinant; tags: N-terminal GST; dsDNA, one strand shown. Summed up:
as §1

For test [7], the target named is T4, ETV2 (Homo sapiens, UniProt O00321 1-342).
T4 sequence: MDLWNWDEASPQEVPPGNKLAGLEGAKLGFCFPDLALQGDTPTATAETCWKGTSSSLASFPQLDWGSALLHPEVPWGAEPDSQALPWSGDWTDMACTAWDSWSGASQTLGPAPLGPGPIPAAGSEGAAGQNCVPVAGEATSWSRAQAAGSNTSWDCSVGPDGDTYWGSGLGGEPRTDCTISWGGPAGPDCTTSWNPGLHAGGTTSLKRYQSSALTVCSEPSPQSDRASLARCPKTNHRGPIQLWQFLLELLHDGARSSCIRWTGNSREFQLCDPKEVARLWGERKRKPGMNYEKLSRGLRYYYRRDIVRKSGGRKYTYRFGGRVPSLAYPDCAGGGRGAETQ
The conditions noted are these: protein: recombinant; tags: N-terminal GST; dsDNA, one strand shown. In short, it runs like this: as §1

For test [8], the target named is T5, ELF3 (Homo sapiens, UniProt P78545 1-371).
T5 sequence: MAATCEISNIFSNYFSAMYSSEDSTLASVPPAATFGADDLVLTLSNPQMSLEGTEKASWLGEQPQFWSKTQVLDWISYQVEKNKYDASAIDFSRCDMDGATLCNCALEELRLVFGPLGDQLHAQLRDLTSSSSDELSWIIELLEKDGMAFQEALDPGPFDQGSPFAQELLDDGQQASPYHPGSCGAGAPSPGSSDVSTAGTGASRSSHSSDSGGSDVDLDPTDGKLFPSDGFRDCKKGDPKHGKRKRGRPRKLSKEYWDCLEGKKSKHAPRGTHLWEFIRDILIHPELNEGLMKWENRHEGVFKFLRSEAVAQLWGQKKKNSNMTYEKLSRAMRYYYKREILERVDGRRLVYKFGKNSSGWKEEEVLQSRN
The conditions noted are these: protein: recombinant; tags: N-terminal GST; dsDNA, one strand shown. Summed up:
as §1

Test [9] concerns the target CRX (Homo sapiens, UniProt O43186 1-299). As to conditions: protein: recombinant; tags: N-terminal GST; dsDNA, one strand shown. In short, it runs like this: as §1
Test [10] has as its target ETV1 (Homo sapiens, UniProt P50549 1-477). As to conditions: protein: recombinant; tags: N-terminal GST; dsDNA, one strand shown. Summed up: as §1
The target in test [11] is T6, ERF (Homo sapiens, UniProt P50548 1-548).
T6 sequence: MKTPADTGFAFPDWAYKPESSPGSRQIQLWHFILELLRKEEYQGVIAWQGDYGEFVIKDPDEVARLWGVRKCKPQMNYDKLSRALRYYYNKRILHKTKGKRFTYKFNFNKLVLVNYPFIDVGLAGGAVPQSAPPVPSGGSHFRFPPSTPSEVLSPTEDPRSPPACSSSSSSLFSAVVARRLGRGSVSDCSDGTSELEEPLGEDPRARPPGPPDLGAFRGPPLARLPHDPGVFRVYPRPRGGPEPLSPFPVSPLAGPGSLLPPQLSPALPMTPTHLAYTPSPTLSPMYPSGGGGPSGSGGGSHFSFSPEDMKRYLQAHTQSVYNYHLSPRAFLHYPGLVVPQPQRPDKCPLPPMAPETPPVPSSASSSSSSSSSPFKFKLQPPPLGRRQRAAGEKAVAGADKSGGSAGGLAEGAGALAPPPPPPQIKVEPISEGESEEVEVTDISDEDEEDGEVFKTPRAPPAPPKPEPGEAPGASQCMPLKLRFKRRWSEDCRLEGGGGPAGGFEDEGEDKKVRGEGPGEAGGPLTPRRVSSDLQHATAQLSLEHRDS
The conditions noted are these: protein: recombinant; tags: N-terminal GST; dsDNA, one strand shown. In short, it runs like this: as §1

Test [12] concerns the target T7, ETV3L (Homo sapiens, UniProt Q6ZN32 1-361).
T7 sequence: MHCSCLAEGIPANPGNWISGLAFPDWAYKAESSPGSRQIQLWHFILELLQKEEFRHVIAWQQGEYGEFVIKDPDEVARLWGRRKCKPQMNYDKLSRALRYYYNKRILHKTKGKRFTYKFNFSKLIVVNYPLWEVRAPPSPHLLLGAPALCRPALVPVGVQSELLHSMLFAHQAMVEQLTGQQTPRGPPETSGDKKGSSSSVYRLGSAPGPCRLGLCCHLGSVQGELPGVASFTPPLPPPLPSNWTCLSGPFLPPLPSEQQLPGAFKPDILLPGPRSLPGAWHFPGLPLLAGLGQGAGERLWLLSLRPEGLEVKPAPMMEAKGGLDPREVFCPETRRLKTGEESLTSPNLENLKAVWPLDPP
The conditions noted are these: protein: recombinant; tags: N-terminal GST; dsDNA, one strand shown. Summed up: as §1

The target in test [13] is T8, ETS2 (Homo sapiens, UniProt P15036 1-469).
T8 sequence: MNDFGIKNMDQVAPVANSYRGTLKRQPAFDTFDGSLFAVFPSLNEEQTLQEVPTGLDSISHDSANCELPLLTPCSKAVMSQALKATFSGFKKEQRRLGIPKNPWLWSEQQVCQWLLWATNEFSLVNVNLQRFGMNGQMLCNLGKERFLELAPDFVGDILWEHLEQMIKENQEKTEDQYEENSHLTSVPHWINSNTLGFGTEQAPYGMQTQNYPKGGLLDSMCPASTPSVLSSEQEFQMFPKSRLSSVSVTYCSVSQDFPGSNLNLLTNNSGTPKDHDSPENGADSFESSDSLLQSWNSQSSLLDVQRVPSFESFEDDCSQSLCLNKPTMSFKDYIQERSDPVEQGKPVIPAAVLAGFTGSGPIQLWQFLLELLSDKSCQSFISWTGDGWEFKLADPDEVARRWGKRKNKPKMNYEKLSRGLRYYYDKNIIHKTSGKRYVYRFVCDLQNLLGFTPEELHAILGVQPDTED
The conditions noted are these: protein: recombinant; tags: N-terminal GST; dsDNA, one strand shown. In short, it runs like this: as §1

For test [14], the target named is T9, SPDEF (Homo sapiens, UniProt O95238 1-335).
T9 sequence: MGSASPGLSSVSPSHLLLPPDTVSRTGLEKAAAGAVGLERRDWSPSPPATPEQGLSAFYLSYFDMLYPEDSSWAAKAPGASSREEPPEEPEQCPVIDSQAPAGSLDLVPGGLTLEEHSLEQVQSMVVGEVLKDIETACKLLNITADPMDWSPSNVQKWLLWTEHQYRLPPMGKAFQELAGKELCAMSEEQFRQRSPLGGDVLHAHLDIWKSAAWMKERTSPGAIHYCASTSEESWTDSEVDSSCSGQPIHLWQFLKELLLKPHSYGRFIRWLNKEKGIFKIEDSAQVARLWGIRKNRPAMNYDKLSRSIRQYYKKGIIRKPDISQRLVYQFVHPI
The conditions noted are these: protein: recombinant; tags: N-terminal GST; dsDNA, one strand shown. Summed up: as §1

The target of test [15] is T10, ETV7 (Homo sapiens, UniProt Q9Y603 1-341).
T10 sequence: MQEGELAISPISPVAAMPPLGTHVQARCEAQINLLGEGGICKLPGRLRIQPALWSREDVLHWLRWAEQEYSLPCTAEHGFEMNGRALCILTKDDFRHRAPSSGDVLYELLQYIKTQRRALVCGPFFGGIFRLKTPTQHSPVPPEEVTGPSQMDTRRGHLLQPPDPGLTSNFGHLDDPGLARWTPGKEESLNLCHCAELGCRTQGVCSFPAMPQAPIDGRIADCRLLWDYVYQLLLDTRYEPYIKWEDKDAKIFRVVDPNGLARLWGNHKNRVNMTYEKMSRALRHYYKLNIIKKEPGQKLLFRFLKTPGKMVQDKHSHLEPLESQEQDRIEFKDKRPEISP
As to conditions: protein: recombinant; tags: N-terminal GST; dsDNA, one strand shown. In short, it runs like this:
as §1

The target in test [16] is T11, ELF5 (Homo sapiens, UniProt Q9UKW6-2 1-255).
T11 sequence: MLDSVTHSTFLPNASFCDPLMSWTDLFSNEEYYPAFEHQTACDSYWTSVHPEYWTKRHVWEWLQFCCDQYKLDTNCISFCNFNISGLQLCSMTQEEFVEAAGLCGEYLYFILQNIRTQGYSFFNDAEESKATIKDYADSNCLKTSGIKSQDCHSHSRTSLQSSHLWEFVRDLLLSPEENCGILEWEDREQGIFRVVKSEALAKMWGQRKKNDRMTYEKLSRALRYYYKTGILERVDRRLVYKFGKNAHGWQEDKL
As to conditions: protein: recombinant; tags: N-terminal GST; dsDNA, one strand shown. Summed up: as §1

Test [17] has as its target T12, ETV3 (Homo sapiens, UniProt P41162-2 1-143).
T12 sequence: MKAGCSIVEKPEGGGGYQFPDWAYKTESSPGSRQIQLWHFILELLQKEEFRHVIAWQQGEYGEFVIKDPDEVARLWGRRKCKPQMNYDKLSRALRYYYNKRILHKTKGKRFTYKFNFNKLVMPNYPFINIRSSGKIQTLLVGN
The conditions noted are these: protein: recombinant; tags: N-terminal GST; dsDNA, one strand shown. Summed up:
as §1

Test [18] deals with ETV6 (Homo sapiens, UniProt P41212 1-452). As to conditions: protein: recombinant; tags: N-terminal GST; dsDNA, one strand shown. In short, it runs like this:
as §1

Sequence of CRX (O43186 whole entry): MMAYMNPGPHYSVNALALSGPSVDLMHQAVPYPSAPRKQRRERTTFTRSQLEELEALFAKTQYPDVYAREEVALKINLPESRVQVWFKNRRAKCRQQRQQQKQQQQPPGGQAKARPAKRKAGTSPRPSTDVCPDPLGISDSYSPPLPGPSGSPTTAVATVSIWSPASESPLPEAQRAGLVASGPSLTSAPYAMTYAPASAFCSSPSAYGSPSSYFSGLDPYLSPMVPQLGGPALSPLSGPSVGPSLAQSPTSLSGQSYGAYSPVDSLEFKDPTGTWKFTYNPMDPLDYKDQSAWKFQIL
Sequence of ETV6 (P41212 whole entry): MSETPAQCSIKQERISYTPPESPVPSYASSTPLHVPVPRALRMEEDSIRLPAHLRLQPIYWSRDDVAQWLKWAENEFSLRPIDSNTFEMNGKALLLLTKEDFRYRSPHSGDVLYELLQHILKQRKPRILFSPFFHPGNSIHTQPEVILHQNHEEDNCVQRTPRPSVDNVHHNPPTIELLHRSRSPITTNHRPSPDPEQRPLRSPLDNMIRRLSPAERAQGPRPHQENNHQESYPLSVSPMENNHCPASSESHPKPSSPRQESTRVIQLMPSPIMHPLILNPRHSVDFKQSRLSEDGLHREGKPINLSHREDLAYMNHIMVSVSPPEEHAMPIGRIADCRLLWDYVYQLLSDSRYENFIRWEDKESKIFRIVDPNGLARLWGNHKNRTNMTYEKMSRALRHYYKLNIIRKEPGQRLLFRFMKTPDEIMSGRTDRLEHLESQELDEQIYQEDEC
Sequence of ETV1 (P50549 whole entry): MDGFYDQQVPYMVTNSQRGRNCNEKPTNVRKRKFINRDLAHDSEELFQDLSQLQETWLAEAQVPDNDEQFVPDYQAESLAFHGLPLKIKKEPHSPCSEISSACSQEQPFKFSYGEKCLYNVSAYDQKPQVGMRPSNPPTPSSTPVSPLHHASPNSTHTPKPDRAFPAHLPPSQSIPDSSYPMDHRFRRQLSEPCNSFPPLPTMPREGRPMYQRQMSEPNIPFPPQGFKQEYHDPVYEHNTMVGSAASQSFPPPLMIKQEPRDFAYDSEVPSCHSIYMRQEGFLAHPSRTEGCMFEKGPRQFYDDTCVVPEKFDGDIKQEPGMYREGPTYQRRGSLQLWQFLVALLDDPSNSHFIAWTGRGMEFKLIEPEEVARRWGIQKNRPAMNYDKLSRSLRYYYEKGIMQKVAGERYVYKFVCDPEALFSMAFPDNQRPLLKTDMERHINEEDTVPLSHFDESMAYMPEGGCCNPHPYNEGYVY
Sequence of ELF4 (Q99607 whole entry): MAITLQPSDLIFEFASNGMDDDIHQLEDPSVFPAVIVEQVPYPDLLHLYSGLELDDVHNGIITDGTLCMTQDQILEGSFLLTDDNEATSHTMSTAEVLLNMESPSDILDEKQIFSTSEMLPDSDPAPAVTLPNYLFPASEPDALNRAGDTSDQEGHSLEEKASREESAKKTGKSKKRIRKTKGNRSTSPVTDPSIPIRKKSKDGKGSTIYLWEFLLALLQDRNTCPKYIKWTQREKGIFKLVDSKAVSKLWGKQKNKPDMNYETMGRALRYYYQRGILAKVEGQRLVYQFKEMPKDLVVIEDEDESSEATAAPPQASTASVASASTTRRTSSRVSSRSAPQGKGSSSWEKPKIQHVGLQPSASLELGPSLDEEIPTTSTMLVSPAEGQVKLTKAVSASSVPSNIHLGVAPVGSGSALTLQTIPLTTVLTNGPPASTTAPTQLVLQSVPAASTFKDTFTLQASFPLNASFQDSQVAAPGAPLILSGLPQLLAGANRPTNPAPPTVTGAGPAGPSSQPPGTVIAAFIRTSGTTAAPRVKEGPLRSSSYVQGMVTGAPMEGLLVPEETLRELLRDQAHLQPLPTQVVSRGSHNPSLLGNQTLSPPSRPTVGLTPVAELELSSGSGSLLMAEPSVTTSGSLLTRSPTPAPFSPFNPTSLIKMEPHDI

TTGTCT: the binding signal in test [1] is 1.24 fold enrichment (6-mer frequency, TF over GST control); in test [2], 1.29 fold enrichment (6-mer frequency, TF over GST control); in test [3], 1.14 fold enrichment (6-mer frequency, TF over GST control); in [4], 1.3 fold enrichment (6-mer frequency, TF over GST control); in test [5], 1.18 fold enrichment (6-mer frequency, TF over GST control); in [6], 1.22 fold enrichment (6-mer frequency, TF over GST control). For the same sequence, the binding signal is 1.27 fold enrichment (6-mer frequency, TF over GST control) in test [7]; 1.34 fold enrichment (6-mer frequency, TF over GST control) in test [8]; 1.15 fold enrichment (6-mer frequency, TF over GST control) in test [9]; 1.2 fold enrichment (6-mer frequency, TF over GST control) in [10]; 1.16 fold enrichment (6-mer frequency, TF over GST control) in test [11]; 1.18 fold enrichment (6-mer frequency, TF over GST control) in [12]. For the same sequence, the binding signal was 1.22 fold enrichment (6-mer frequency, TF over GST control) in test [13]; 1.22 fold enrichment (6-mer frequency, TF over GST control) in [14]; 1.33 fold enrichment (6-mer frequency, TF over GST control) in [15]; 1.26 fold enrichment (6-mer frequency, TF over GST control) in test [16]; 1.23 fold enrichment (6-mer frequency, TF over GST control) in test [17]; 1.13 fold enrichment (6-mer frequency, TF over GST control) in test [18].
